Results taken from PubChem BioAssay (NCATS).
Records with an inconclusive call do not appear. The source made the active and inactive calls. Unless noted, calls follow the shape of the dose curve; as a rule, active = well fitted curve in the direction sought with a large enough effect; inconclusive = small, poorly fitted or top-dose-only effect, or another doubt; inactive = no such curve, though single readings can be large; an effect the other way counts as inactive or inconclusive.

How the values were obtained:
[1] = AP1 Signaling Pathway (AID 357; active = well fitted curve in either direction with a large enough effect, not every such curve was filed as active;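 also: ME-180 reporter cells stimulated with EGF at its EC50 level; % is scaled to controls: 0 for no effect and ±100 for the full control effect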); details: ME-180 AP-1-bla reporter, EGF-induced, beta-lactamase ratio, 5 h; at 7.69 µM (top of the series) unless noted
Method in brief: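 Titration-series screen for positive or negative modulators of EC50 EGF-induced signaling in ME-180 cells carrying an AP-1-driven beta-lactamase reporter. After 5 hours at 37 degrees Celsius, CCF4 460nm/530nm emission ratio gave %Activity; AC50 values derived.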

[2] = biological target: Cytochrome P450 1A2 (Homo sapiens) (UniProt P05177); assay: p450-cyp1a2 (AID 410; calls by dose curve; also: potency is read from the fitted curve at half-maximal effect;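 as to activity change, negative = inhibition: -100% = full effect of reference inhibitor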)
Method in brief: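 Human CYP1A2 (20nM) demethylated Luciferin-ME at its Km (100uM) in 100mM KPO4. After 10 min compound preincubation, NADPH regeneration ran the reaction 60 min at room temperature. Luciferin was read by luminescence, normalized to 57 uM furafylline.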

[3] = Stat Signaling Pathway (AID 446; active = well fitted curve in either direction with a large enough effect, not every such curve was filed as active;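 also: ME-180 cervical cancer cells given 40 pM IL-6 alongside compound; SIE-controlled beta-lactamase reporter measured as 460/530 nm FRET emission ratio; % is scaled to controls: 0 for no effect and ±100 for the full control effect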); details: ME-180 SIE beta-lactamase reporter, IL-6 stimulated, 5 h; at 7.69 µM (top of the series) unless noted
Method in brief: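 ME-180 cells carrying a SIE-driven beta-lactamase reporter are stimulated with 40 pM IL-6 for 5 h at 37C in the presence of compound. The 460/530 nm FRET substrate ratio is read after 2.5 h at RT. Data are normalised to 300 pM IL-6 and to 125 nM JAK inhibitor controls.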

[4] = biological target: Glucocorticoid receptor (Homo sapiens) (UniProt P04150); assay: GR-GFP Redistribution (AID 450;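 active = compounds whose dose series gives a full or clear partial fitted curve of increased nuclear translocation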; also: potency is read from the fitted curve at half-maximal effect); details: U2OS GR-GFP nuclear translocation, laser cytometry, 2 h
[5] = biological target: Glucocorticoid receptor (Homo sapiens) (UniProt P04150); assay: GR-EFC Redistribution (AID 451; calls by dose curve; also: potency is read from the fitted curve at half-maximal effect); details: CHO-K1 GR-EFC translocation, beta-gal luminescence, 2 h
Method in brief: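 CHO-K1 cells expressing nuclear EA and GR-ED fragments of b-gal; compounds titrated up to 46 uM final, 2 h at 37 C. GR nuclear translocation read as complemented b-gal luminescence after 1 h RT detection.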

[6] = biological target: Mitogen-activated protein kinase 10 (Mus musculus) (UniProt Q61831); assay: JNK3 AlphaScreen Assay (AID 530; active = well fitted curve in either direction with a large enough effect, not every such curve was filed as active;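 also: kinase came from lysate of stimulated human HepG2 cells; signal reports phosphorylation of biotinylated GST-cJun 1-79 at Ser73 with 10 µM ATP; % is scaled to controls: 0 for no effect and ±100 for the full control effect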)
Method in brief: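 qHTS format: compounds tested as titrations against IL-1beta/TNF-alpha-activated HepG2 lysate JNK3 with biotin-GST-cJun substrate and 10 uM ATP at room temperature. Loss of anti-phospho-cJun AlphaScreen signal indicates inhibition.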

[7] = biological target: 3',5'-cyclic-AMP phosphodiesterase 4B (Homo sapiens) (UniProt Q07343); assay: qHTS Assay for Inhibitors of PDE-IV (AID 607; active = well fitted activation curve with a large enough effect in the main read-out, with a control signal flat, not every such curve was filed as active; also: % of control where 0% means no effect)
Method in brief: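 HEK293 ACTOne cells with CNG channel (1000/well), endogenous PDE4; membrane potential dye, compounds up to 22.9 uM final. Fluorescence Ex 535/Em 590; RO 20-1724 (100 uM final) as reference.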

[8] = biological target: Cytochrome P450 3A4 (Homo sapiens) (UniProt P08684); assay: qHTS Assay for Inhibitors and Substrates of Cytochrome P450 3A4 (AID 884); also: potency is read from the fitted curve at half-maximal effect; nearly all actives have a fitted effect of over 50% in size
Method in brief: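 20 nM human CYP3A4 with 25 uM Luciferin-PPXE (at KM) in 200 mM KPO4, preincubated 10 min with compound; NADPH regeneration started a 60 min RT reaction. Luciferin detected by luminescence, normalized to 57 uM ketoconazole as full inhibition.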

[9] = biological target: Cytochrome P450 3A4 (Homo sapiens) (UniProt P08684); assay: qHTS Assay for Activators of Cytochrome P450 3A4 (AID 885); also: nearly all actives have a fitted effect of over 65% in size
Method in brief: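 Human CYP3A4 (20 nM) with Luciferin-PPXE at 25 uM (its KM) in 200 mM KPO4; 10 min compound preincubation, then NADPH regeneration and 60 min reaction at RT. Luciferin read by luminescence; normalized to 57 uM ketoconazole full inhibition.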

[10] = biological target: Cytochrome P450 2C19 (Homo sapiens) (UniProt P33261); assay: qHTS Assay for Inhibitors and Substrates of Cytochrome P450 2C19 (AID 899); also: nearly all actives have a fitted effect of over 60% in size; also: potency is read from the fitted curve at half-maximal effect
Method in brief: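 Luminescent read-out of luciferin formed from Luciferin-H EGE (10uM, equal to KM). Enzyme 5nM in 50mM KPO4; compound added, 10 min at 37C, then NADPH regenerating system for 60 min at 37C. Full inhibition defined by 57uM ketoconazole.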

[11] = NFAT Signaling Pathway (AID 444; active = well fitted curve in either direction with a large enough effect, not every such curve was filed as active;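 also: carbachol stimulus at about its EC50 of 1 µM final; % is scaled to controls: 0 for no effect and ±100 for the full control effect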); details: Jurkat NFAT-bla M1, carbachol, beta-lactamase ratio, 5 h; at 7.69 µM (top of the series) unless noted
Method in brief: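 Jurkat cells with NFAT-driven β-lactamase reporter and co-expressed M1 receptor, stimulated with carbachol (final 1 uM, ~EC50), compound titration, 5 h at 37 °C. CCF4 loaded 1 h at RT; 460/530 nm ratio gave %activity and AC50.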

[12] = biological target: Guanine nucleotide-binding protein G(i) subunit alpha-1 (Homo sapiens) (UniProt P63096); assay: qHTS Assay for Inhibitors of RGS12 GoLoco Motif Activity (Green Fluorophore) (AID 879);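 also: 0% = labeled peptide with Gαi1 and full inhibition = labeled peptide alone without protein; negative values mean loss of peptide binding seen as reduced polarization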
Method in brief: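 Fluorescence polarization assay: 50 nM Gαi1 with 10 nM FITC-labeled RGS12 GoLoco peptide in 10 mM Tris pH 7.5, 150 mM NaCl, 0.1 mM GDP, 0.05% NP40, 10 min at room temperature with compound.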

[13] = biological target: Muscarinic acetylcholine receptor M1 (Rattus norvegicus) (UniProt P08482); assay: qHTS Assay for Antagonists of Acetylcholine Muscarinic M1 Receptor: Kinetic Measurement of Intracellular Calcium Response (AID 943);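 also: Fluo-4 calcium signal as peak divided by basal fluorescence over 4 min; nearly all actives have a fitted effect of over 75% in size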
Method in brief: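 CHO cells stably expressing rat M1 were loaded with no-wash Fluo-4 dye for 1 h at 37C, pre-incubated 10 min with compound, then challenged with EC80 carbachol (100 nM final); kinetic calcium read 4 min, peak/basal ratio.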

[14] = biological target: Muscarinic acetylcholine receptor M1 (Rattus norvegicus) (UniProt P08482); assay: qHTS Assay for Antagonists of Acetylcholine Muscarinic M1 Receptor: Measurement of IP-One Response (AID 944); also: nearly all actives have a fitted effect of over 75% in size
Method in brief: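 CHO cells expressing rat M1 receptor, recovered overnight, were pre-incubated 10 min with compound, then stimulated 30 min with carbachol at EC80 (200 nM) in LiCl-containing buffer, pH 7.4. IP1 accumulation was read by HTRF (620/665 nm).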

[15] = biological target: Pyruvate kinase (Leishmania mexicana) (UniProt Q27686); assay: qHTS Validation Assay for Inhibitors of Leishmania Mexicana Pyruvate Kinase (AID 945);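 also: 0% = DMSO only neutral control wells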
Method in brief: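 qHTS eight-point titrations against 0.2 nM LmPYK (E451W) in imidazole buffer pH 7.2 with 0.5 mM PEP, 0.1 mM ADP; 1 h, room temperature. Readout: PKLight luminescence, normalized to neutral DMSO wells.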

[16] = biological target: Pyruvate kinase PKM (Homo sapiens) (UniProt P14618); assay: qHTS Assay for Activators of Human Muscle Pyruvate Kinase (AID 954; active = well fitted curve in the direction sought with a large enough effect, not every such curve was filed as active;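 also: 0% = uninhibited enzyme and -100% = no enzyme or full thiadiazolimine inhibition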)
Method in brief: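 Purified human PKM2 (0.1 nM) with 0.5 mM PEP (Km) and 0.1 mM ADP in 50 mM imidazole pH 7.2, KCl, MgCl2, 1 h at room temperature; ATP formed read by coupled luciferase luminescence. Normalized to no-enzyme/110 uM thiadiazolimine inhibition; 0.3 nM enzyme column for activation.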

[17] = biological target: Alpha-galactosidase A (Homo sapiens) (UniProt P06280); assay: Counterscreen for Glucocerebrosidase Inhibitors: qHTS Assay for Human alpha-Galactosidase at pH 4.5 (AID 992); also: 0% is about no effect
Method in brief: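 Human enzyme (2 nM) with 80 uM 4-methylumbelliferyl alpha-D-galactopyranoside in 50 mM citric acid, 0.005% Tween-20, pH 4.5, 20 min at room temperature. Compounds 0.7 nM–77 uM; fluorescence Ex 365/Em 440 after pH 10 stop; AC50 from Hill fits.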

[18] = biological target: alpha-glucosidase (Oryza sativa, rice) (UniProt Q653V4); assay: Counterscreen for Glucocerebrosidase Inhibitors: qHTS Assay for Rice alpha-Glucosidase at pH 5.0 (AID 997);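 also: 0% = full activity with enzyme and -100% = basal without enzyme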
Method in brief: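 Rice alpha-glucosidase (4 nM final) with 400 uM 4-methylumbelliferyl-alpha-D-glucopyranoside in citrate buffer pH 5.0, 20 min at room temperature, stopped at pH 10; fluorescence 365/440 nm, compounds 0.7 nM–77 uM, AC50 from Hill fits.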

[19] = biological target: Cytochrome P450 2C9 (Homo sapiens) (UniProt P11712); assay: qHTS Assay for Inhibitors and Substrates of Cytochrome P450 2C9 (AID 883); also: % is scaled to controls: 0 for no effect and ±100 for the full control effect; nearly all actives have a fitted effect of over 60% in size
Method in brief: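 10nM CYP2C9 + 100uM Luciferin-H (=KM), 25mM KPO4; cpd 10 min 37C; NADPH regen, 60 min 37C; stop/detect with P450 Glo-Buffer 20 min; luminescence. Norm. to 57uM sulphaphenazole as full inhibition.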

[20] = biological target: Cytochrome P450 2D6 (Homo sapiens) (UniProt P10635); assay: qHTS Assay for Inhibitors and Substrates of Cytochrome P450 2D6 (AID 891);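 also: luciferin methyl ether substrate demethylated by CYP2D6 with NADPH regeneration; % is scaled to controls: 0 for no effect and ±100 for the full control effect; nearly all actives have a fitted effect of over 60% in size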
Method in brief: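 Human CYP2D6 (5 nM) with 30 uM Luciferin-ME EGE (at Km) in 100 mM KPO4, compound preincubated 10 min, then NADPH regeneration system for 60 min at room temperature. Luciferin read by luminescence; normalized to 1.43 uM quinidine.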

[21] = qHTS Assay for Identification of Small Molecule Antagonists for Thrombopoietin (TPO) Signaling Pathway (AID 918); details: TPO-dependent cell signaling reporter, antagonist mode; also: potency is read from the fitted curve at half-maximal effect; nearly all actives have a fitted effect of over 60% in size
Method in brief: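 Murine Ba/F3 cells stably expressing human TPO receptor and a Glycoprotein IIb promoter–luciferase reporter were IL-3-starved overnight, treated with compounds plus TPO (26 pM final, its EC50) for 24 hrs at 37 C, then read by luminescence.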

Sequence of Cytochrome P450 1A2 (Homo sapiens) (P05177 whole entry, looked up): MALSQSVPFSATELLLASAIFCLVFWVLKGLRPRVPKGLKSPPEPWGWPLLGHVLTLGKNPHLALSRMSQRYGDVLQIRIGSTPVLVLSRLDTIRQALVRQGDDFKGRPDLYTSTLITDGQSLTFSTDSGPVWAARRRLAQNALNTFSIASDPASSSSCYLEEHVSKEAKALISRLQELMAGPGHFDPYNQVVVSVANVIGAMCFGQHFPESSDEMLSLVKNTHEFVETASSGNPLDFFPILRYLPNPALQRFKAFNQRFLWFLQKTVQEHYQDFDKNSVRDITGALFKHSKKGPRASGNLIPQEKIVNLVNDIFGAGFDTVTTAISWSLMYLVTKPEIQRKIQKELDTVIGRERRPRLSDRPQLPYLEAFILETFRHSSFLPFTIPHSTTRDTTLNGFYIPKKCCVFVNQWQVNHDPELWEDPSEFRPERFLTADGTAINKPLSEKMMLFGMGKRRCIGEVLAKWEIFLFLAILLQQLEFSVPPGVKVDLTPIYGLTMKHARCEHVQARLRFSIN
Sequence of Glucocorticoid receptor (Homo sapiens) (P04150 whole entry, looked up, the tested form may be a part): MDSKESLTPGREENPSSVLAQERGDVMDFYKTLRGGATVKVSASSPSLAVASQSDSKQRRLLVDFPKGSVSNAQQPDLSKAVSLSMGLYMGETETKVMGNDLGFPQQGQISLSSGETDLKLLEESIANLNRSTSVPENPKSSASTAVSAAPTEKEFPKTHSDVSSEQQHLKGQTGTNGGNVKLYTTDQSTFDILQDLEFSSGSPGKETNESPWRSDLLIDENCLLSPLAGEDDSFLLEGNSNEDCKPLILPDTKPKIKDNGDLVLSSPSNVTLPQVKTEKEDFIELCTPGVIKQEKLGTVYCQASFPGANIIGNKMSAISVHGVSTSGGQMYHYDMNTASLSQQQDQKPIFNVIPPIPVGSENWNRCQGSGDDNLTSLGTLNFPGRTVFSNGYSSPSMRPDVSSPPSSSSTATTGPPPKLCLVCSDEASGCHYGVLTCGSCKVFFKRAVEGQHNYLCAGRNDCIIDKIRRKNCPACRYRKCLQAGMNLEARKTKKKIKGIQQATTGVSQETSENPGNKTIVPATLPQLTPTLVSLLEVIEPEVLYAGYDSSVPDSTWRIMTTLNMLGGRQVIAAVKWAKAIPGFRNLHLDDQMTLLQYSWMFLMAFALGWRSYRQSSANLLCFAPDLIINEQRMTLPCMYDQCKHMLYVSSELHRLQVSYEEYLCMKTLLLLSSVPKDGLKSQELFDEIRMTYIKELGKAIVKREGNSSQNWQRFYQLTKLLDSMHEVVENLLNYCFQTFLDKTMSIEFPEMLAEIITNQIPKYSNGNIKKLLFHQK
Sequence of Cytochrome P450 2C19 (Homo sapiens) (P33261 whole entry, looked up): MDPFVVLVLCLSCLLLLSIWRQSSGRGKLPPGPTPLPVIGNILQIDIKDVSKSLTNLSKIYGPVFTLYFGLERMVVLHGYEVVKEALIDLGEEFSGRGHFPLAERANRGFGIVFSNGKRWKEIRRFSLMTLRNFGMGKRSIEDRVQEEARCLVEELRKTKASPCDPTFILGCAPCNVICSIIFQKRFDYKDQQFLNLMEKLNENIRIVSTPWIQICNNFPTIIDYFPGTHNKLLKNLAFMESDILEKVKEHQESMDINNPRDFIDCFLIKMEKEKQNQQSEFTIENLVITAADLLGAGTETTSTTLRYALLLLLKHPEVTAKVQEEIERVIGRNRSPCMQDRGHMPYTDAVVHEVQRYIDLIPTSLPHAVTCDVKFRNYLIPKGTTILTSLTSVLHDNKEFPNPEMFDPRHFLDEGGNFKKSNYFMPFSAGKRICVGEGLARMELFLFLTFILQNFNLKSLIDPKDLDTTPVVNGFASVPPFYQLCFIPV
Sequence of Cytochrome P450 3A4 (Homo sapiens) (P08684 whole entry, looked up): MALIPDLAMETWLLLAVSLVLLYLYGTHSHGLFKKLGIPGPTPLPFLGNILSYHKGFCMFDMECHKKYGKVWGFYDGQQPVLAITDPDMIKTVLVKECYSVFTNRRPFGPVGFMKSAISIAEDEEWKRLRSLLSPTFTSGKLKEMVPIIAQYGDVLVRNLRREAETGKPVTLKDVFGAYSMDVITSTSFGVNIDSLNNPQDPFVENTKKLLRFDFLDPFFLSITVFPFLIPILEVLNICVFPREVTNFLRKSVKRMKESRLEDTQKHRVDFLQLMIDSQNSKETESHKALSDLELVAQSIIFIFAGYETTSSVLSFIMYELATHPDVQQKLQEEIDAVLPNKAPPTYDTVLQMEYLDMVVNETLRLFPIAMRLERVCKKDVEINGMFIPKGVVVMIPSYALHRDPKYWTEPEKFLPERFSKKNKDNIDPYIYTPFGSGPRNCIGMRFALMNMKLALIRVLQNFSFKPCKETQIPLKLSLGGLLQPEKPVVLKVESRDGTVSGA
Sequence of 3',5'-cyclic-AMP phosphodiesterase 4B (Homo sapiens) (Q07343 whole entry, looked up): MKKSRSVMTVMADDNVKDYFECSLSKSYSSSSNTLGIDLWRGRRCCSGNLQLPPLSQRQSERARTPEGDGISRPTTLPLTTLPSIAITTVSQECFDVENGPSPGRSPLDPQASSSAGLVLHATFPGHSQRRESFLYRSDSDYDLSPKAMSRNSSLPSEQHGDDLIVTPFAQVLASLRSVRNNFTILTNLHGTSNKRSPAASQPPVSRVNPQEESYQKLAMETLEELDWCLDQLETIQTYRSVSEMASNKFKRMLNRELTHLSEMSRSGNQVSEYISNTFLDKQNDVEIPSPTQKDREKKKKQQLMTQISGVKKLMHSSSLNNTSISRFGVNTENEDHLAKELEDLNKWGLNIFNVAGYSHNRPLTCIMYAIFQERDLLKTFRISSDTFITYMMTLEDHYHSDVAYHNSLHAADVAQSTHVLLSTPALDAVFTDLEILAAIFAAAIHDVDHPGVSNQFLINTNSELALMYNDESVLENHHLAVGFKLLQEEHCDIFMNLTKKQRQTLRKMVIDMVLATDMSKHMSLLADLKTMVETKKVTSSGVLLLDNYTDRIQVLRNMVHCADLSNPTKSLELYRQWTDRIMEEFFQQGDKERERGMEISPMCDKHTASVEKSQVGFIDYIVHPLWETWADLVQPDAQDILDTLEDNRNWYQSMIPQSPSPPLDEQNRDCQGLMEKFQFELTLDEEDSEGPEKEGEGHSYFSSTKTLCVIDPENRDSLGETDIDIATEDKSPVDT
Sequence of Guanine nucleotide-binding protein G(i) subunit alpha-1 (Homo sapiens) (P63096 whole entry, looked up): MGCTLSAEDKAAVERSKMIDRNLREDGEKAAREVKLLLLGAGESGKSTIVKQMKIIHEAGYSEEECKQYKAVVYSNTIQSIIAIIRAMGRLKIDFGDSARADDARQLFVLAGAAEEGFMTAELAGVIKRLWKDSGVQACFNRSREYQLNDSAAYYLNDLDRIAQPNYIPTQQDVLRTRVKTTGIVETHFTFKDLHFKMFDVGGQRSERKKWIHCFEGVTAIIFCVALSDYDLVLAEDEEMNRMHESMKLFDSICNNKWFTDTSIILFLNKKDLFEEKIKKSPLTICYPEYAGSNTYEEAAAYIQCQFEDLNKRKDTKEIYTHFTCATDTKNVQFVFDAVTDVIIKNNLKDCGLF
Sequence of Muscarinic acetylcholine receptor M1 (Rattus norvegicus) (P08482 whole entry, looked up): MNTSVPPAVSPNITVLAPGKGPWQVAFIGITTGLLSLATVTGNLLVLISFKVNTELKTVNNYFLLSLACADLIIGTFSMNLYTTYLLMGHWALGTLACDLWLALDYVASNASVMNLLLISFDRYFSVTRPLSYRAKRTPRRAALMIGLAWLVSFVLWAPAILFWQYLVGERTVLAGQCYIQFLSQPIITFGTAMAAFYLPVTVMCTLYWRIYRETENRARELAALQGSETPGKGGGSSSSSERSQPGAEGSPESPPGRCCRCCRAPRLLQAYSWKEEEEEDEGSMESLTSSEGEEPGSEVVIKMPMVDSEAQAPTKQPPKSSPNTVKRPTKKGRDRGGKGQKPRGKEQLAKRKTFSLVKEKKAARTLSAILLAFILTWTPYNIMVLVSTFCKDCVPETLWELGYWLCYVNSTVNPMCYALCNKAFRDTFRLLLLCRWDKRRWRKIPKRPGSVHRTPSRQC
Sequence of Cytochrome P450 2C9 (Homo sapiens) (P11712 whole entry, looked up): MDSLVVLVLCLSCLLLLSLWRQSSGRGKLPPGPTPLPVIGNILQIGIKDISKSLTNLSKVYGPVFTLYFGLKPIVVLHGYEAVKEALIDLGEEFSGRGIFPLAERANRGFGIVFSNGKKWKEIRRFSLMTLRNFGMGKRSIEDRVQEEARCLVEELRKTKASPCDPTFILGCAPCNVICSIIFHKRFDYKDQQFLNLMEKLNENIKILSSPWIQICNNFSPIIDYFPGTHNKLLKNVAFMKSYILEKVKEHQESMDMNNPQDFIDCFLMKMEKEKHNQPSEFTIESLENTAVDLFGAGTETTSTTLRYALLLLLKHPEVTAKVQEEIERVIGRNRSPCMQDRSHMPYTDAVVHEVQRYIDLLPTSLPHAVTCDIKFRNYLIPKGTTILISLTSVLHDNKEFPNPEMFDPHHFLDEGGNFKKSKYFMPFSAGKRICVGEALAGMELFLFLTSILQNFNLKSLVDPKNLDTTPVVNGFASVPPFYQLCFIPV
Sequence of Pyruvate kinase PKM (Homo sapiens) (P14618 whole entry, looked up): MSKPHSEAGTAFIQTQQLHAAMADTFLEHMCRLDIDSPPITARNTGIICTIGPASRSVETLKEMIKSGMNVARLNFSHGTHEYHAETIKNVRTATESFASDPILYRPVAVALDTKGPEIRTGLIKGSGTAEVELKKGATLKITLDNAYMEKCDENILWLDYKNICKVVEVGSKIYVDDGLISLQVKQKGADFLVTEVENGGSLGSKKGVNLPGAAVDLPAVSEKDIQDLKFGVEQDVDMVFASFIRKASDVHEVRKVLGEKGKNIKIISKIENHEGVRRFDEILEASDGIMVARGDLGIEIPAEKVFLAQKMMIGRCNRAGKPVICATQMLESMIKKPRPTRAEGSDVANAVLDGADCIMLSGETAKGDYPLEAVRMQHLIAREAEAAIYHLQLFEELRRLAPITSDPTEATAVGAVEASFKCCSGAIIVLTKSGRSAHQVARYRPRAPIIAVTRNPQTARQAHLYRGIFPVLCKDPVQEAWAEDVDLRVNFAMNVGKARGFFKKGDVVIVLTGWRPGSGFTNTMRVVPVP

CN(C)C[C@H]1CCC2=C(C1=O)C(c1ccc(Cl)c(Cl)c1)C1=C(CC[C@H](CN(C)C)C1=O)O2
active: Potency [8] 0.398 µM
inactive: activity change, negative = inhibition [1] 0.767% | activity change, negative = inhibition [2] -2% [at 2.29 µM] | activity, negative = inhibition [3] 13.6% | Potency [4] > 46 µM | Potency [5] > 9.22 µM | Potency [6] | Potency [7] | Potency [9]

COc1cc(O)c2c(O)c3c(c4c2c1[C@@]1(C4)C(C)=CCCC1(C)C)[C@H](O)[C@@]1(O)CC(=O)C(C(N)=O)=C(O)[C@]1(O)C3=O
active: Potency [2] 3.16 µM | Potency [10] 2.51 µM
inactive: activity change, negative = inhibition [1] -27.8% | Potency [4] > 46 µM | Potency [5] > 9.22 µM | Potency [6] | Potency [7]

Clc1ccc2c(NC3CCC(N4CCCCC4)CC3)ccnc2c1 (stereo not given)
inactive: activity change, negative = inhibition [1] -12.3% | activity change, negative = inhibition [2] -15.7% [at 2.29 µM] | activity, negative = inhibition [3] 3.71% | Potency [4] > 46 µM | Potency [5] > 9.22 µM | Potency [7] | Potency [10]

COc1cc2c(cc1O)CC[C@@H]1[C@@H]2CC[C@@]2(C)[C@H](O)CC[C@H]12
inactive: activity change, negative = inhibition [1] -4.01% [at 38 µM] | activity change, negative = inhibition [11] -2.76% [at 38 µM] | activity, negative = inhibition [3] -17.5% [at 38 µM] | Potency [4] > 46 µM | Potency [5] > 46 µM | Potency [6] | Potency [7] | outcome [12] | Potency [13] | Potency [14] | outcome [15] | outcome [16] | outcome [17] | Potency [18]

N[C@@H](CNO)C(=O)O
inactive: activity change, negative = inhibition [1] 7.51% | activity change, negative = inhibition [11] 0.975% | activity, negative = inhibition [3] -9.2% | Potency [4] > 46 µM | Potency [5] > 9.22 µM | Potency [6] | Potency [7]

C[C@@]12C(=O)OC(=O)[C@@]1(C)[C@H]1CC[C@@H]2O1
active: activity change, negative = inhibition [1] -102% [at 38 µM] | activity change, negative = inhibition [11] -104% [at 38 µM] | Potency [21] 3.16 µM
inactive: Potency [2] | Potency [5] > 46 µM | Potency [6] | Potency [7] | outcome [12] | Potency [19] | Potency [9] | Potency [20] | Potency [10] | outcome [15] | outcome [16] | outcome [17] | Potency [18]
